Source: PubChem (several laboratories)
cardiac RTF act = increases calcium sensitivity of human cardiac regulated thin filaments; 340,000 compounds, 0.24% hits; IANBD-labeled TnC RTF fluorescence at EC20 calcium; 0% EC20 calcium, 100% full calcium; activation, % at 7.2 µM; AID 493008;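 active = activation above the mean over all tested compounds plus 3 SD, cut at about 30% in these data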;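 also: rise in fluorescence read as greater calcium sensitivity of cardiac thin filaments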
CRFR2-BP antag = blocks CRF-induced signaling of the CRF-BP/CRF-R2 complex | HEK293 CRF-R2/CRF-BP, CRF-induced calcium fluorescence | inhibition, % at 11.8 µM | 350,000 compounds, 0.59% hits;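 active = inhibition of the ligand-induced calcium signal above about 50% at the single tested concentration, limit read from the data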
CRFBP-R2 agonist = agonists of human CRF-binding protein/CRF-R2 receptor complex; 350,000 compounds, 0.46% hits; HEK293 CRF-R2/CRF-BP, calcium dye fluorescence (FLIPR); percent of saturating CRF peptide response; activation, % at 13.2 µM;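 active = activation of at least 50%, plus an integration ratio under a set limit after plate pattern correction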;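 also: plate controls were neutral control wells without compound for no effect and CRF at EC100 for full effect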
Cardiac RTF inh = cardiac RTF calcium desensitization | inhibition, % at 7.15 µM | 340,000 compounds, 0.12% hits | AID 493244 | IANBD-labeled cardiac RTF, Ca2+ fluorescence | P19429+P45379;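 active = inhibition above the mean inhibition of all tested compounds plus 3 SD, cut at about 17% in these data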;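 also: assay run at fixed EC70 calcium of 1.6 mM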
RTF Ca inh conf = cardiac RTF calcium sensitivity inhibition, confirmation. reconstituted cardiac thin filaments, calcium sensitivity fluorescence. inhibition, % at 7.15 µM. 360 compounds, 8% hits. shares compounds with Cardiac RTF inh; in the data active = inhibition above about 18%
Numbers without * were called inactive; x = not tested or not shown. The list is not random: actives were taken first. Their share in the collection is about 1.3%.

SMILES	cardiac RTF act	CRFR2-BP antag	CRFBP-R2 agonist	Cardiac RTF inh	RTF Ca inh conf
O=C(Nc1ncc([N+](=O)[O-])s1)c1ccc2c(c1)OCO2	-7	-1	36	-6	x
c1ccc(-c2cnnc(N3CCOCC3)n2)cc1	0	5	-1	-8	x
Cc1ccccc1OCC(=O)OCC(=O)NCc1ccccc1	-4	10	-2	7	x
COc1ccc(S(=O)(=O)N2CCCOC2CNC(=O)C(=O)NCc2ccccc2C)cc1 (stereo not given)	x	-8	-1	x	x
CCC/C(=N\NC(=O)C1CC1)c1ccc(Br)cc1	1	-3	-3	-9	x
C[n+]1ccccc1/C=C/c1ccc([N+](=O)[O-])cc1	-9	16	-1	2	x
COCCn1c(=O)[nH]c2cc(C(=O)Nc3cccc(C(C)=O)c3)ccc2c1=O	-1	-1	-1	6	x
O=C(Nc1ccccc1OC(F)F)c1ccc(-n2cncn2)c([N+](=O)[O-])c1	5	7	-1	87*	-5
CC1(C)Cc2cccc(OCC(O)CNCc3ccccn3)c2O1 (stereo not given)	-3	20	-3	18*	2
CNC(=O)Oc1ccc2c(c1)[C@]1(C)CCN(C)C1N2C (stereo not given in full)	0	21	0	17*	-3
Fc1ccccc1CSc1ccc(-c2ccco2)nn1	-5	1	-1	19*	-2
O=C(CSc1nc2ccccc2n1CCc1ccccc1)c1ccc(O)c(O)c1	-17	-6	-3	18*	10
Cc1ccc(-c2nnc(NCc3ccccc3)c3ccccc23)cc1	-1	39	-1	6	x
C/C(=N\NC(=S)NCc1ccccc1)c1ccc(C)o1	-4	0	-2	21*	-2
CCOP(=O)(OCC)C(NC(=O)c1cccs1)c1ccccc1 (stereo not given)	-2	2	0	-3	x
CC(C)(C)c1ccc(OCC(O)CN2CCOCC2)cc1 (stereo not given)	4	-9	-2	7	x
COc1cc(SC)ccc1C(=O)Nc1ccc(Br)cn1	4	-3	3	-3	x
Nc1nnc(SCC(=O)N2CCN(c3ccccc3)CC2)n1-c1ccccc1	-6	22	-2	18*	-2
NS(=O)(=O)c1ccc(NC(=O)CSc2nnc(C3CC3)n2C2CC2)cc1	-6	10	-1	0	x
CC(C)CN1CCC(CNC(=O)CCc2nnc(Cc3c[nH]c4ccccc34)o2)CC1	5	0	0	-6	x
O=C(NC(=S)Nn1cnnc1)c1cccc(Br)c1	-3	7	-1	19*	-4
Cc1cccc(NC(=O)c2ccccc2NC(=O)c2ccccc2)n1	4	2	0	-12	x
COc1cccc(-n2c(C)c3c(OC)cccc(=O)c3c2C)c1	1	14	7	25*	-5
COc1cccc(C(=O)Nc2cccc(C(=O)N3CCOCC3)c2)c1	-7	27	-3	21*	-2
NC(=S)Nc1nc2ccccc2s1	-6	-3	0	19*	-5
SMILES	cardiac RTF act	CRFR2-BP antag	CRFBP-R2 agonist	Cardiac RTF inh	RTF Ca inh conf
O=S(=O)(c1ccc2ncn(O)c2c1)N1CCOCC1	-2	22	-1	22*	-9
CCN(CC(=O)NCc1cccs1)C(=O)c1ccc(NS(=O)(=O)c2ccc(F)cc2)cc1	-1	2	1	-1	x
[O-][n+]1c2ccccc2[n+]([O-])c2cc(O)ccc21	0	6	-1	-8	x
COc1ccccc1N(CC(=O)N/N=C/c1c(O)ccc2ccccc12)S(C)(=O)=O	-6	-12	-4	26*	11
COc1ccc(NC(=O)CSc2nnc(Cn3cnc([N+](=O)[O-])n3)n2C)cc1	-5	8	-2	-5	x
CCn1c(C)cc(/C=C2/SC(=S)NC2=O)c1C	-3	-4	0	6	x
CCCCn1c(SC(C)C(=O)NCC2CCCO2)nc2cc(C(=O)OC)ccc2c1=O (stereo not given)	-4	0	-2	19*	-4
Cc1ccc(-c2cc(C(=O)N/N=C/c3ccco3)[nH]n2)cc1	4	-9	31	17*	-6
O=C(O)CC(C(=O)O)N1C(=O)/C(=C/C=C/c2ccco2)SC1=S (stereo not given)	-25	3	-1	66*	21*
CC(C)(C)n1nnnc1C(c1cccc(C#N)c1)N1CCCCCC1 (stereo not given)	-4	14	-3	23*	-1
COc1ccccc1-n1c(SCC(=O)Nc2ccc(C)cc2)nc(O)cc1=O	-1	-15	4	18*	-2
O=C(Nc1ccc(N=Nc2ccccc2)c(NC(=O)C2CCCO2)c1)C1CCCO1 (stereo not given)	-6	-21	0	21*	-1
O=C(O)c1ccccc1N=Nc1ccc(O)cc1	1	-4	2	18*	-6
O=C1C(=Cc2ccco2)CCC1=Cc1ccco1	3	-6	2	29*	60*
O=C(Nc1nccs1)c1ccc(COc2c(F)c(F)cc(F)c2F)cc1	2	-14	0	-5	x
CCOc1cc2c(cc1C=O)OC(C)C2 (stereo not given)	-5	-10	-3	0	x
CC(C)NC(=O)C(C)N1CCN(S(=O)(=O)c2ccc3ccccc3c2)CC1 (stereo not given)	0	-6	1	-24	x
O=[N+]([O-])c1cc(Cc2ccccc2)cc(C=Nc2ccc(N3CCOCC3)cc2)c1O	-13	-17	-2	21*	5
CC(=O)C1C(c2ccc(F)cc2)c2c(noc2C)CC1(C)O (stereo not given)	x	-2	2	x	x
O=C(NCC1CCN(Cc2ccccc2F)CC1)Nc1cccc(Br)c1	-4	-9	4	-3	x
O=S(=O)(NCc1ccccc1)NCc1ccccc1	-1	15	1	4	x
CC(=O)Nc1ccc(C=NNc2ccc([N+](=O)[O-])cc2S(=O)(=O)Nc2ccccc2C(=O)O)cc1	-9	5	2	-4	x
Cc1cccc(NC(=O)CCN2CCCC(C)C2)c1 (stereo not given)	7	-18	1	59*	-5
CC[C@@H](C(=O)[C@@H](C)[C@@H](O)[C@H](C)[C@@H]1O[C@@H]([C@@H](CC)C(=O)O)CC[C@@H]1C)[C@H]1O[C@]2(C=C[C@@H](O)[C@]3(CC[C@@](C)([C@H]4CC[C@](O)(CC)[C@H](C)O4)O3)O2)[C@H](C)C[C@@H]1C	2	5	3	20*	-2
Cc1cc(C)c(NC(=O)COC(=O)c2cccc3c2C(=O)c2ccccc2C3=O)c(C)c1	-2	27	-1	4	x
Cc1cccc(CN(C)C[C@H]2OCc3cnnn3CCCC(=O)N([C@@H](C)CO)C[C@@H]2C)c1	x	21	-1	x	x
Nc1ncn(C23CC4CC(CC(C4)C2)C3)n1	-6	16	0	3	x
Cc1ccc(CSc2nnc(SCC(=O)N/N=C/c3c[nH]c4ccccc34)s2)cc1	-7	-16	0	23*	3
